# The sample as a whole holds a higher share of the strongest signals than the screen did.
# Key:
# Experiment in all cases: glycan array binding signal (z-score within array); higher = stronger binding
# Conditions in all cases: glycan notation: IUPAC condensed, linker removed
# [1] = biological target: Fuc(a1-2)Gal(b1-3)[Fuc(a1-4)]GlcNAc(b1-2)Man(a1-3)[Fuc(a1-2)Gal(b1-3)[Fuc(a1-4)]GlcNAc(b1-2)Man(a1-6)]Man(b1-4)GlcNAc(b1-4)[Fuc(a1-6)]GlcNAc(b1-4)[Fuc(a1-6)]GlcNAc
# In short: (§1)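 Negative Z-scores can be read as non-binding. The Z-score is calculated within each array and then averaged across arrays of one protein sequence at different concentrations or buffers and across linkers. Arrays, 3228 in all, were curated from the Consortium for Functional Glycomics database and kept only where the protein sequence was available.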
# [2] = biological target: Fuc(a1-2)Gal(b1-3)[Fuc(a1-4)]GlcNAc(b1-3)[Gal(b1-4)GlcNAc(b1-6)]Gal(b1-4)Glc
# In short: as §1
# [3] = biological target: Fuc(a1-2)Gal(b1-4)Fuc(a1-3)]GlcNAc(b1-2)Man(a1-3)[Fuc(a1-2)Gal(b1-4)[Fuc(a1-3)]GlcNAc(b1-2)Man(a1-6)]Man(b1-4)GlcNAc(b1-4)GlcNAc
# In short: as §1
# [4] = biological target: Fuc(a1-2)Gal(b1-4)[Fuc(a1-3)]GlcNAc(b1-3)Gal(b1-4)[Fuc(a1-3)]GlcNAc
# In short: as §1
# [5] = biological target: Fuc(a1-2)[Gal(a1-3)]Gal(b1-3)GlcNAc(b1-2)Man(a1-3)[Fuc(a1-2)[Gal(a1-3)]Gal(b1-3)GlcNAc(b1-2)Man(a1-6)]Man(b1-4)GlcNAc(b1-4)[Fuc(a1-6)]GlcNAc
# In short: as §1
# [6] = biological target: Fuc(a1-2)[Gal(a1-3)]Gal(b1-4)GlcNAc(b1-3)[Fuc(a1-2)[Gal(a1-3)]Gal(b1-4)GlcNAc(b1-6)]GalNAc
# In short: as §1
# [7] = biological target: Fuc(a1-2)[GalNAc(a1-3)]Gal(b1-3)GalNAc(b1-3)Gal(a1-4)Gal(b1-4)Glc
# In short: as §1
# [8] = biological target: Fuc(a1-2)[GalNAc(b1-3)]Gal
# In short: as §1
# [9] = biological target: Fuc(a1-3)[Gal(b1-4)]GlcNAc(b1-3)Gal(b1-4)[Fuc(a1-3)]GlcNAc
# In short: as §1
# Fuc(b1-3)GlcNAc = biological target: Fuc(b1-3)GlcNAc
# In short: as §1
# [10] = biological target: Gal(a1-3)Gal(b1-3)[Fuc(a1-4)]GlcNAc(b1-2)Man(a1-3)[Gal(a1-3)Gal(b1-3)[Fuc(a1-4)]GlcNAc(b1-2)Man(a1-6)]Man(b1-4)GlcNAc(b1-4)GlcNAc
# In short: as §1
# [11] = biological target: Gal(a1-3)[Gal(a1-4)]Gal(b1-4)GlcNAc
# In short: as §1
# [12] = biological target: Gal(b1-3)GlcNAc(b1-3)Gal(b1-4)GlcNAc(b1-2)Man(a1-3)[Gal(b1-3)GlcNAc(b1-3)Gal(b1-4)GlcNAc(b1-2)Man(a1-6)]Man(b1-4)GlcNAc(b1-4)GlcNAc
# In short: as §1
# [13] = biological target: Gal(b1-3)[Fuc(a1-4)]GlcNAc(b1-2)Man(a1-3)[Gal(b1-3)[Fuc(a1-4)]GlcNAc(b1-2)Man(a1-6)]Man(b1-4)GlcNAc(b1-4)[Fuc(a1-6)]GlcNAc
# In short: as §1
# [14] = biological target: Gal(b1-3)[GlcNAc(b1-6)]GalNAc
# In short: as §1
# [15] = biological target: Gal(b1-4)GalNAc(a1-3)[Fuc(a1-2)]Gal(b1-4)GlcNAc
# In short: as §1
# [16] = biological target: Gal(b1-4)GlcNAc(b1-2)Man(a1-3)[Gal(b1-4)GlcNAc(b1-2)Man(a1-6)]Man(b1-4)GlcNAc(b1-4)[Fuc(a1-6)]GlcNAc
# In short: as §1
# [17] = biological target: Gal(b1-4)GlcNAc(b1-2)[Gal(b1-4)GlcNAc(b1-6)]Man(a1-6)[Gal(b1-4)GlcNAc(b1-2)Man(a1-3)]Man(b1-4)GlcNAc(b1-4)[Fuc(a1-6)]GlcNAc
# In short: as §1
# [18] = biological target: Gal(b1-4)GlcNAc(b1-3)Gal(b1-4)GlcNAc
# In short: as §1
# [19] = biological target: Gal(b1-4)GlcNAc(b1-3)Gal(b1-4)GlcNAc(b1-2)Man(a1-3)[Gal(b1-4)GlcNAc(b1-3)Gal(b1-4)GlcNAc(b1-2)Man(a1-6)]Man(b1-4)GlcNAc(b1-4)GlcNAc
# In short: as §1
# [20] = biological target: Gal(b1-4)GlcNAc(b1-3)Gal(b1-4)GlcNAc(b1-3)Gal(b1-4)GlcNAc(b1-3)Gal(b1-4)GlcNAc(b1-3)Gal(b1-4)GlcNAc(b1-3)Gal(b1-4)GlcNAc(b1-2)Man(a1-3)[Gal(b1-4)GlcNAc(b1-3)Gal(b1-4)GlcNAc(b1-3)Gal(b1-4)GlcNAc(b1-3)Gal(b1-4)GlcNAc(b1-3)Gal(b1-4)GlcNAc(b1-3)Gal(b1-4)GlcNAc(b1-2)Man(a1-6)]Man(b1-4)GlcNAc(b1-4)GlcNAc
# In short: as §1
# [21] = biological target: Gal(b1-4)GlcNAc(b1-3)Gal(b1-4)GlcNAc(b1-3)[Gal(b1-4)GlcNAc(b1-3)Gal(b1-4)GlcNAc(b1-6)]GalNAc
# In short: as §1
# [22] = biological target: Gal(b1-4)GlcNAc(b1-3)GalNAc
# In short: as §1
# Gal3S6S(b1-4)GlcNAc6S = biological target: Gal3S6S(b1-4)GlcNAc6S
# In short: as §1
# GalNAc(a1-3)GalNAc = biological target: GalNAc(a1-3)GalNAc
# In short: as §1
# GalNAc3S(b1-4)GlcNAc3S = biological target: GalNAc3S(b1-4)GlcNAc3S
# In short: as §1
# GalNAc4S6S(b1-4)GlcNAc = biological target: GalNAc4S6S(b1-4)GlcNAc
# In short: as §1
# Glc(a1-6)Glc(a1-6)Glc = biological target: Glc(a1-6)Glc(a1-6)Glc
# In short: as §1
# GlcA(b1-6)Gal = biological target: GlcA(b1-6)Gal
# In short: as §1
# [23] = biological target: GlcA3S(b1-3)Gal(b1-4)GlcNAc(b1-3)Gal(b1-4)Glc
# In short: as §1
# [24] = biological target: GlcNAc(a1-4)Gal(b1-4)GlcNAc(b1-3)Gal(b1-4)GlcNAc
# In short: as §1
# [25] = biological target: GlcNAc(b1-3)Gal(b1-4)GlcNAc
# In short: as §1
# [26] = biological target: GlcNAc(b1-3)Gal(b1-4)GlcNAc(b1-2)Man(a1-3)[GlcNAc(b1-3)Gal(b1-4)GlcNAc(b1-2)Man(a1-6)]Man(b1-4)GlcNAc(b1-4)[Fuc(a1-6)]GlcNAc
# In short: as §1
# [27] = biological target: GlcNAc(b1-3)Gal(b1-4)GlcNAc(b1-3)Gal(b1-4)GlcNAc(b1-2)Man(a1-3)[GlcNAc(b1-3)Gal(b1-4)GlcNAc(b1-3)Gal(b1-4)GlcNAc(b1-2)Man(a1-6)]Man(b1-4)GlcNAc(b1-4)GlcNAc
# In short: as §1
# [28] = biological target: GlcNAc(b1-3)Gal(b1-4)GlcNAc(b1-3)Gal(b1-4)GlcNAc(b1-3)Gal(b1-4)GlcNAc(b1-2)Man(a1-3)[GlcNAc(b1-3)Gal(b1-4)GlcNAc(b1-3)Gal(b1-4)GlcNAc(b1-3)Gal(b1-4)GlcNAc(b1-2)Man(a1-6)]Man(b1-4)GlcNAc(b1-4)[Fuc(a1-6)]GlcNAc
# In short: as §1
# Kdn(a2-3)Gal(b1-4)GlcNAc = biological target: Kdn(a2-3)Gal(b1-4)GlcNAc
# In short: as §1
# Neu5Ac(a2-3)Gal = biological target: Neu5Ac(a2-3)Gal
# In short: as §1
# [29] = biological target: Neu5Ac(a2-3)Gal(b1-3)GalNAc(b1-3)Gal(a1-4)Gal(b1-4)Glc
# In short: as §1
# [30] = biological target: Neu5Ac(a2-3)Gal(b1-3)GlcNAc(b1-3)Gal(b1-4)GlcNAc
# In short: as §1
# [31] = biological target: Neu5Ac(a2-3)Gal(b1-3)GlcNAc(b1-6)GalNAc
# In short: as §1
# [32] = biological target: Neu5Ac(a2-3)Gal(b1-4)GlcNAc(b1-3)Gal(b1-4)GlcNAc(b1-3)GalNAc
# In short: as §1
# [33] = biological target: Neu5Ac(a2-3)Gal(b1-4)[Fuc(a1-3)]GlcNAc
# In short: as §1
# [34] = biological target: Neu5Ac(a2-3)Gal(b1-4)[Fuc(a1-3)]GlcNAc(b1-3)Gal(b1-4)[Fuc(a1-3)]GlcNAc(b1-3)Gal(b1-4)[Fuc(a1-3)]GlcNAc
# In short: as §1
# [35] = biological target: Neu5Ac(a2-3)Gal(b1-4)[Fuc(a1-3)]GlcNAc(b1-3)GalNAc
# In short: as §1
# [36] = biological target: Neu5Ac(a2-3)[Neu5Ac(a2-6)]GalNAc
# In short: as §1
# [37] = biological target: Neu5Ac(a2-6)Gal(b1-4)GlcNAc(b1-2)Man
# In short: as §1
# [38] = biological target: Neu5Ac(a2-6)Gal(b1-4)GlcNAc(b1-2)Man(a1-3)[Gal(b1-4)GlcNAc(b1-2)Man(a1-6)]Man(b1-4)GlcNAc(b1-4)GlcNAc
# In short: as §1
# [39] = biological target: Neu5Ac(a2-8)Neu5Ac(a2-3)Gal(b1-3)GalNAc(b1-4)[Neu5Ac(a2-3)]Gal(b1-4)Glc
# In short: as §1
# [40] = biological target: Neu5Ac(a2-8)Neu5Ac(a2-3)[Gal(b1-3)GalNAc(b1-4)]Gal(b1-4)Glc
# In short: as §1
# [41] = biological target: Neu5Ac(a2-8)Neu5Ac(a2-8)Neu5Ac(a2-8)Neu5Ac(a2-3)[GalNAc(b1-4)]Gal(b1-4)Glc
# In short: as §1
binder,measurement,setting,value
"XTP3-B-MRH1 (Homo sapiens), Q96DZ1 (protein) LLEPLFKQSSCSYRIESYWTYEVCHGKHIRQYHEEKETGQKINIHEYYLGNMLAKNLLFEKEREAEEKEKSNEIPTKNIEGQMTPYYPVGMGNGTPCSLKQNRPRSSTVMYICHPESKHEILSVAEVTTCEYEVVILTPLLCSHPKYRFRA",glycan array binding signal (z-score),[1],0.479
same,glycan array binding signal (z-score),[2],0.735
same,glycan array binding signal (z-score),[3],3.43
same,glycan array binding signal (z-score),[4],0.249
same,glycan array binding signal (z-score),[5],-0.029
same,glycan array binding signal (z-score),[6],0.358
same,glycan array binding signal (z-score),[7],-0.49
same,glycan array binding signal (z-score),[8],-1.01
same,glycan array binding signal (z-score),[9],4.25
same,glycan array binding signal (z-score),Fuc(b1-3)GlcNAc,0.382
same,glycan array binding signal (z-score),[10],-0.237
same,glycan array binding signal (z-score),[11],-0.853
same,glycan array binding signal (z-score),[12],0.941
same,glycan array binding signal (z-score),[13],-0.731
same,glycan array binding signal (z-score),[14],-0.389
same,glycan array binding signal (z-score),[15],-0.41
same,glycan array binding signal (z-score),[16],-0.184
same,glycan array binding signal (z-score),[17],1.61
same,glycan array binding signal (z-score),[18],2.97
same,glycan array binding signal (z-score),[19],3.79
same,glycan array binding signal (z-score),[20],0.082
same,glycan array binding signal (z-score),[21],1.07
same,glycan array binding signal (z-score),[22],-0.205
same,glycan array binding signal (z-score),Gal3S6S(b1-4)GlcNAc6S,-0.392
same,glycan array binding signal (z-score),GalNAc(a1-3)GalNAc,3.12
same,glycan array binding signal (z-score),GalNAc3S(b1-4)GlcNAc3S,3.07
same,glycan array binding signal (z-score),GalNAc4S6S(b1-4)GlcNAc,-0.682
same,glycan array binding signal (z-score),Glc(a1-6)Glc(a1-6)Glc,-0.837
same,glycan array binding signal (z-score),GlcA(b1-6)Gal,0.841
same,glycan array binding signal (z-score),[23],-0.47
same,glycan array binding signal (z-score),[24],-0.549
same,glycan array binding signal (z-score),[25],-0.824
same,glycan array binding signal (z-score),[26],-0.235
same,glycan array binding signal (z-score),[27],2.48
same,glycan array binding signal (z-score),[28],4.18
same,glycan array binding signal (z-score),Kdn(a2-3)Gal(b1-4)GlcNAc,-0.086
same,glycan array binding signal (z-score),Neu5Ac(a2-3)Gal,-0.797
same,glycan array binding signal (z-score),[29],-0.636
same,glycan array binding signal (z-score),[30],0.189
same,glycan array binding signal (z-score),[31],-0.811
same,glycan array binding signal (z-score),[32],3.41
same,glycan array binding signal (z-score),[33],-0.083
same,glycan array binding signal (z-score),[34],-0.381
same,glycan array binding signal (z-score),[35],2.68
same,glycan array binding signal (z-score),[36],0.205
same,glycan array binding signal (z-score),[37],1.44
same,glycan array binding signal (z-score),[38],-0.887
same,glycan array binding signal (z-score),[39],-1.01
same,glycan array binding signal (z-score),[40],2.49
same,glycan array binding signal (z-score),[41],1.37

# From the supplement of paper PMC8728848
